# Screens: PubChem BioAssay, Broad Institute
# miR-122 inh: miR-122 suppressors via Renilla sensor increase, primary screen, cell-based, Huh7 psiCHECK-miR122, Renilla luciferase, single point; 48 h; activation, % at 12.5 µM; 340,000 compounds, 0.14% hits; AID 623901, 2012;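 active = mean activation of 30% or more, with every replicate also reaching 30%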;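 also: 0% = median of neutral control wells and 100% = median of positive control wells; higher luciferase signal means stronger suppression of miR-122 activity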
# An asterisk follows results filed as active. The sample as a whole holds a higher share of hits than the screen did.
SMILES,miR-122 inh
COc1ccc(CN(C(=O)c2ccc(-c3ccccc3)[nH]2)C(C(=O)NCC2CCCO2)c2ccc(C)o2)cc1 (configuration not stated),-230.2
O=C(NC1CCCC1)C(c1ccccc1)N(Cc1ccc2c(c1)OCO2)C(=O)Cc1cccs1 (configuration not stated),-90.1
CCCNC(=O)N(C)C[C@H]1Oc2cc(C#Cc3cccc(F)c3)ccc2S(=O)(=O)N([C@@H](C)CO)C[C@H]1C,2.7
COc1ccc(NC(=O)Nc2cccc3c2O[C@H](CN(C)Cc2ccc4c(c2)OCO4)[C@@H](C)CN([C@@H](C)CO)C3=O)cc1,-95.7
CNC[C@@H]1Oc2cc(C#Cc3cccc(F)c3)ccc2S(=O)(=O)N([C@H](C)CO)C[C@H]1C,-13.0
COc1ccccc1-c1ccc2c(c1)O[C@@H](CN(C)S(=O)(=O)c1ccc(C)cc1)[C@H](C)CN([C@H](C)CO)S2(=O)=O,0.4
COCC#Cc1ccc2c(c1)O[C@H](CN(C)C(=O)C1CCCCC1)[C@@H](C)CN([C@@H](C)CO)S2(=O)=O,-19.1
COCC(=O)N(C)C[C@H]1Oc2ncc(/C=C/c3ccccc3)cc2C(=O)N([C@@H](C)CO)C[C@H]1C,8.3
CCC(=O)N(C)C[C@H]1Oc2cc(C#C[C@@H](C)O)ccc2S(=O)(=O)N([C@@H](C)CO)C[C@@H]1C,6.7
CCC(=O)N(C)C[C@@H]1Oc2ncc(C#CC3(O)CCCC3)cc2C(=O)N([C@@H](C)CO)C[C@H]1C,-7.7
COc1ccc(C#Cc2ccc([C@@H]3[C@H](CO)N4CCCCN(C(=O)Nc5ccccc5)C[C@@H]34)cc2)cc1,36.0*
CO[C@@H]1CN(C)C(=O)c2ccc(NC(=O)c3ccccc3)cc2OC[C@H](C)N(C)C[C@@H]1C,-2.7
C[C@H]1CN([C@@H](C)CO)C(=O)c2cc(C#Cc3ccccc3F)cnc2O[C@H]1CN(C)C(=O)C1CCOCC1,1.8
C[C@@H]1CN([C@H](C)CO)S(=O)(=O)c2ccc(Br)cc2O[C@H]1CN(C)C(=O)c1ccc2c(c1)OCO2,-1.4
C[C@@H]1CN([C@H](C)CO)C(=O)c2cc(-c3cccc(F)c3)cnc2O[C@@H]1CN(C)S(C)(=O)=O,9.6
COc1ccccc1-c1ccc2c(c1)O[C@@H](CN(C)C(C)=O)[C@H](C)CN([C@@H](C)CO)S2(=O)=O,1.2
C[C@@H](O)C#Cc1cnc2c(c1)C(=O)N([C@@H](C)CO)C[C@H](C)[C@H](CN(C)C(=O)CN(C)C)O2,1.6
O=C(Nc1ccc(Cn2cccn2)cc1)c1ccc(COc2ccccc2Br)cc1,31.5*
C/C=C/c1cnc2c(c1)C(=O)N([C@@H](C)CO)C[C@H](C)[C@@H](CN(C)C(=O)c1cccnc1)O2,-20.1
COc1ccc(C#Cc2cnc3c(c2)C(=O)N([C@@H](C)CO)C[C@H](C)[C@H](CN(C)CC2CCOCC2)O3)cc1,3.4
COc1ccc(-c2cnc3c(c2)C(=O)N([C@@H](C)CO)C[C@H](C)[C@@H](CN(C)C(=O)Cc2ccccc2)O3)cc1,-5.0
C[C@@H]1CN([C@@H](C)CO)C(=O)c2cc(C#CC3(O)CCCC3)cnc2O[C@@H]1CN(C)S(=O)(=O)c1ccccc1,-0.5
C[C@H](CO)N1C[C@H](C)[C@H](CN(C)C(=O)c2cccnc2)Oc2cc(/C=C/c3ccccc3)ccc2S1(=O)=O,-3.4
Cc1ccccc1-c1ccc2c(c1)O[C@@H](CN(C)C(=O)Nc1ccccc1)[C@@H](C)CN([C@H](C)CO)S2(=O)=O,4.7
CCC(=O)Nc1ccc2c(c1)OC[C@H](C)N(C(=O)c1ccccn1)C[C@H](C)[C@@H](OC)CN(C)C2=O,-1.0
SMILES,miR-122 inh
COCC#Cc1ccc2c(c1)O[C@@H](CN(C)C(=O)C1CCCCC1)[C@@H](C)CN([C@H](C)CO)S2(=O)=O,-2.9
CC(=O)N(C)C[C@H]1Oc2cc(C#CC3CCCCC3)ccc2S(=O)(=O)N([C@H](C)CO)C[C@@H]1C,-19.6
C[C@@H]1CN([C@H](C)CO)C(=O)c2cc(C#C[C@@H](C)O)cnc2O[C@H]1CN(C)C(=O)CN(C)C,8.9
CO[C@@H]1CN(C)C(=O)c2cc(NC(=O)NC(C)C)ccc2OC[C@H](C)N(C(=O)NC(C)C)C[C@H]1C,0.5
CNC(=O)C[C@@H]1CC[C@H]2[C@@H](COc3ccc(NC(=O)NC(C)C)cc3C(=O)N2C)O1,70.0*
CCCNC(=O)N(C)C[C@H]1Oc2ncc(C#Cc3ccccc3F)cc2C(=O)N([C@H](C)CO)C[C@@H]1C,1.0
C/C=C/c1ccc2c(c1)O[C@H](CN(C)C(=O)c1cccnc1)[C@H](C)CN([C@H](C)CO)S2(=O)=O,-5.0
CN(C)CC(=O)N1CCCCN2[C@@H](CO)[C@@H](c3ccc(/C=C/c4ccccc4)cc3)[C@@H]2C1,32.1*
CCC(=O)N(C)C[C@H]1Oc2cc(C#C[C@H](C)O)ccc2S(=O)(=O)N([C@H](C)CO)C[C@@H]1C,1.0
CN(C(=O)C12CC3CC(CC(C3)C1)C2)C1CCS(=O)(=O)C1 (configuration not stated),36.2*
COc1cccc(-c2ccc3c(c2)O[C@H](CN(C)C(=O)C2CCCCC2)[C@H](C)CN([C@H](C)CO)S3(=O)=O)c1,-15.4
CC(=O)N(C)C[C@@H]1Oc2cc(C#CC3CCCCC3)ccc2S(=O)(=O)N([C@@H](C)CO)C[C@@H]1C,2.7
CC(C)C(=O)NC(c1cccc([N+](=O)[O-])c1)c1ccc2cccnc2c1O (configuration not stated),41.5*
